Screening results from PubChem.
Sampled rows, rich in hits. Any-hit rate of the full collection: about 2.8%.
POLH inh: DNA polymerase eta (human) inhibition; Q9Y253; recombinant Pol eta, fluorescent DNA replication assay; Potency, µM (highest dose often 114 µM), most hits filed as inhibitors; 390,000 tested, 1.2% active; AID 588591
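Fluorescent replication assay: 50 nM final substrate added after a 15 min room-temperature compound preincubation with 10 nM enzyme. Signal taken at 0 min and again at 10 min.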
PI5P4K alpha inh: inhibitors of human PI5P4K alpha | 330,000 tested, 1.2% active | max response, % | P48426 | AID 652105 | PI5P4Kalpha enzyme, ADP-Glo luminescence, 60 min; stronger effect = lower value; active = max response of -50% or lower; inconclusive = between -30% and -50%; inactive = -30% or higher; also: value at the top dose of about 77 µM
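Single end-point luminescence (ADP-Glo) quantified ADP from PI5P4Kalpha turnover; ATP 5 microM final, 1 h at RT, 0.1% CHAPS and 0.28 mM EGTA in HEPES pH 7.4.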
WRN helicase inh: inhibitors of human WRN helicase; WRN helicase unwinding, fluorescent forked duplex, kinetic; AID 651768; 360,000 tested, 0.46% active; Potency, µM (titrated, usually from 114 µM), hits mostly inhibitors; Q14191; also: nearly all actives have a fitted effect of over 55% in size
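Enzyme (20 nM final) and test compound sit together 15 min at room temperature before substrate addition. Substrate is a single-forked duplex oligonucleotide (100 nM) labelled with fluorophore and quencher, with 2 mM ATP; helicase unwinding raises red fluorescence, read kinetically.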
Pol iota inh: DNA polymerase iota (human) inhibition | Pol iota fluorescent replication assay, 10 min | Potency, µM (doses to about 115 µM), most hits filed as inhibitors | 390,000 tested, 1% active | AID 588590
Target sequence (Q9UNA4 whole entry, looked up): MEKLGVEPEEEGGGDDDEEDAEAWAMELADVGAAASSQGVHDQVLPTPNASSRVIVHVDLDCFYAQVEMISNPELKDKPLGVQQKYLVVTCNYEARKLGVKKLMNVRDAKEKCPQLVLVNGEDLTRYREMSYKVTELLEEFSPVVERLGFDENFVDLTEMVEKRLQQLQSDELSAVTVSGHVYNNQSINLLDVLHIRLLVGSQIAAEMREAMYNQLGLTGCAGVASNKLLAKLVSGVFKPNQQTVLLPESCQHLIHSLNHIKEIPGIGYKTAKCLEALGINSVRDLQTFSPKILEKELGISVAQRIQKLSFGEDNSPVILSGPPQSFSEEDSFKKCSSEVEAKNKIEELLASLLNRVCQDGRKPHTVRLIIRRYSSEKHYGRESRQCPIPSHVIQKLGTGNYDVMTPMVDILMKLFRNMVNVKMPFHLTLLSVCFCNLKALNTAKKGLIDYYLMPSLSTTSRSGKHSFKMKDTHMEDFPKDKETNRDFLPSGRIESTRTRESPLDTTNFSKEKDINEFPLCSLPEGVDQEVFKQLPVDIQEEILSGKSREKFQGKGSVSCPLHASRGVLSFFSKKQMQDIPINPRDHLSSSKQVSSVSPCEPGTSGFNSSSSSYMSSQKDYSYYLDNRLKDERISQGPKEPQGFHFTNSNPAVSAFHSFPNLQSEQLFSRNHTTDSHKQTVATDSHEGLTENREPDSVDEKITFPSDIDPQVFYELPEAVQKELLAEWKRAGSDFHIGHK
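Pol iota at 10 nM preincubated 15 min with compounds at room temperature; reaction started with fluorescent substrate, 50 nM final. Fluorescence read kinetically at 0 and 10 min; buffer-only wells as negative control.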
POLB inh: DNA polymerase beta (human) inhibition. Pol beta primer extension/strand displacement, fluorescence kinetic. 340,000 tested, 1.3% active. Potency, µM (top dose mostly 114 µM), most hits filed as inhibitors
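Values derive from four-parameter Hill fits of normalized kinetic data: reads at 0 and 10 min following addition of 50 nM substrate to 10 nM Pol beta preincubated 15 min with compound.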
Pol kappa inh: blocks human DNA polymerase kappa activity | AID 588579 | 400,000 tested, 0.53% active | Potency, µM (titrated, usually from 107 µM), most hits filed as inhibitors | purified Pol kappa, fluorescent DNA synthesis assay, 10 min
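Activity was followed as the change in fluorescence between reads at 0 and 10 min after starting the reaction with 50 nM substrate. Beforehand, 10 nM polymerase had been preincubated with compound for 15 min at room temperature.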
A number is an active result; . = inactive; ? = inconclusive; / = no result shown; [ ] = dose if it differs, or a comment. Unless noted, calls follow the shape of the dose curve; as a rule, active = well fitted curve in the direction sought with a large enough effect; inconclusive = small, poorly fitted or top-dose-only effect, or another doubt; inactive = no such curve, though single readings can be large; an effect the other way counts as inactive or inconclusive.

SMILES	POLH inh	PI5P4K alpha inh	WRN helicase inh	Pol iota inh	POLB inh	Pol kappa inh
Cc1[nH]c2ccccc2c1N=Nc1ccccc1C(=O)O	35µM	?	?	?	32µM	?
O=c1cc(-c2ccc(F)cc2)nc(SCc2nc(-c3ccccc3Cl)no2)[nH]1	.	/	/	.	.	.
CCOc1ccc(C(=O)Nc2ccc(-c3nc4cc(CC)ccc4o3)cc2)cc1	.	/	/	89µM	.	.
C=CCOc1ccc(/C=C\c2nc(O)c([N+](=O)[O-])c(=O)[nH]2)cc1OC	25.1µM	?	.	50.1µM	.	?
CC1=NN(Cc2ccccc2)C(=O)C1	.	.	.	3.2µM	.	.
COc1cccc(C(=O)NC(=S)Nc2ccc(Cl)cc2C(=O)O)c1	.	-63	.	.	.	.
O=C(CCl)N1N=C(c2cccs2)CC1c1ccco1 (stereo not given)	?	.	.	.	.	.
CCCOc1ccc(N)cc1N	?	-65	56µM	?	?	.
O=C(CCN1C(=O)/C(=C/c2cccs2)SC1=S)Nc1ccc(C(=O)O)c(O)c1	39.8µM	-58.0	.[11.6 µM]	.	?	.
CCN(CC)CCNC(=O)c1[nH]c2ccccc2c1Sc1ccc(Cl)cc1	.	/	/	.	.	.
COc1ccc(C2=CC(=O)N(Nc3ccccc3)C2=O)cc1	.	.	.	.	.	.
O=C(O)c1cccc(NC(=S)N/N=C/c2cccc(O)c2)c1	.	.	.	.	.	.
O=c1cc(-c2ccc(O)cc2)oc2cc(O)c([C@@H]3O[C@H](CO)[C@@H](O)[C@H](O)[C@H]3O)c(O)c12	.	.	.	.	/	.
O=C(CCNS(=O)(=O)c1ccc2[nH]c(=O)oc2c1)NCc1ccccc1	.	.	.	.	.	.
O=C(NCCc1c[nH]c2ccccc12)c1ccc2nc[nH]c2c1	50µM	?	.	?	/	.
CCOC(=O)/C=C(\C)Sc1cc(=O)oc2ccccc12	.	.	.	.	.	.
O=C(Nc1scc(-c2ccccc2)c1C(=O)O)c1ccc(F)cc1	.	?	.	.	.	.
CCOc1cc(C(c2c(C)[nH]n(-c3ccccc3)c2=O)c2c(C)[nH]n(-c3ccccc3)c2=O)ccc1O	.	/	/	1.58µM	.	.
Cc1cc[n+](C2CCCCC2)c2ccccc12	/	/	/	.	/	.
CC(=O)NC(Cc1c(F)c(F)c(F)c(F)c1F)C(=O)NCC(N)C(=O)c1ccccc1 (stereo not given)	/	/	/	.	/	.
C#CCOCCOCCOCCNc1nc(N2CCN(C(=O)[C@H](Cc3cc4ccccc4[nH]3)n3cc([C@@H](N)CC(C)C)nn3)CC2)nc(N2CCN(C(=O)[C@H](Cc3cc4ccccc4[nH]3)n3cc([C@@H](N)CC(C)C)nn3)CC2)n1	.	?	.	?	28µM	.
Nc1ccc(C(=O)Nc2ccc(Nc3ccncc3)cc2)cc1	.	.	.	?	31.6µM	.
CCN(C(=O)CSc1nc2cc(C(=O)O)ccc2c(=O)n1Cc1ccccc1)c1ccccc1	.	-53	.	.	.	.
COc1ccccc1NC(=O)Nc1ccnn1C1CCN(C(=O)c2ccccn2)CC1	?	.	.	.	.	.
COc1ccc(CNC(=O)Nc2cn(CC(C)C)c(=O)c3ccccc23)c(OC)c1	.	/	/	22µM	.	.
SMILES	POLH inh	PI5P4K alpha inh	WRN helicase inh	Pol iota inh	POLB inh	Pol kappa inh
S=C(Nc1ccc(Cl)c(Cl)c1)N1CCCC1	.	.	.	.	.	.
Oc1c(Cl)cc(Cl)cc1C=Nc1ccc(Br)cc1	?	-54.6	.	.	.	.
CCOc1cc(/C=N/Nc2cccc(C(=O)O)c2)ccc1OC(=O)c1ccccc1	.	.	.	.	?	.
Cc1ccnc2ccc(N)cc12	/	/	/	.	/	.
COc1ccc2nc3cccc(OC)c3nc2c1	?	.	.[11.6 µM]	.	40µM	.
CC1=CC(=O)C(Sc2ccc(C)cc2)=CC1=O	.	-71.5	.	/	/	/
O=C(COC(=O)c1ccccc1Br)NCCC1=CCCCC1	.	.	.	.	.	.
COc1cccc2sc(Nc3nc(-c4ccncc4)cs3)nc12	.	?	.	.	?	.
CCC(C)c1ccc(OCC(=O)Nc2ccc3c(c2)C(=O)NC3=O)cc1 (stereo not given)	.	.	.	.	35.5µM	.
Cc1ccc(C)n1-c1sccc1C(=O)O	.	-83.2	3.16µM	.	3.98µM	0.891µM
Cc1n[nH]c2c([N+](=O)[O-])c(=O)[nH]c(=O)n12	.	-67	.	.	/	.
COc1ccc(-n2c(Cc3ccccc3)nnc2SCc2nc(-c3cccs3)no2)cc1	.	/	/	.	.	.
CC(=O)N=C1SC2CS(=O)(=O)CC2N1c1ccc(-c2nc3ccc(C)cc3s2)cc1 (stereo not given)	/	/	/	/	.	/
O=C(O)c1ccc(N/N=C/c2ccc(-c3ccc(Br)cc3)o2)cc1	.	.	.	?	?	.
COc1ccccc1CNC(=O)C1CCN(C2=NS(=O)(=O)C(c3ccc(C)c(C)c3)=C2C)CC1	.	/	/	89µM	?	.
CN1C(=O)/C(=N\OC(=O)c2cccc3ccccc23)c2ccccc21	.	/	.	31.6µM	.	.
COc1ccc(OC)c(CNC(=O)c2ccc(C)c(NC(=O)c3nsc4ccccc34)c2)c1	.	/	/	.	.	.
Cn1cc(S(=O)(=O)c2ccc(Cl)cc2)c(=O)c2cc(F)c(N3CCOCC3)cc21	.	/	/	.	.	.
O=C(N/N=C/c1ccc(-c2cccc([N+](=O)[O-])c2)o1)c1ccccc1O	50µM	.	.[11.6 µM]	.	?	.
CC1=CC(C)(C)NC(=S)N1c1cccc2cc(S(=O)(=O)O)ccc12	13µM	.	.	?	50µM	.
COc1ccc(C)cc1-n1c(SCC(=O)Nc2cccc(C(=O)O)c2)nc2ccccc2c1=O	.	-81	.	.	.	.
CC(=Cc1ccccc1)C=C1SC(=S)N(CCCC(=O)Nc2ccc(C(=O)O)c(O)c2)C1=O	/	-56.5	?	/	/	/
C=CCn1c(SCC(=O)c2cccs2)nnc1-c1cccc(OC)c1	.	/	.	.	?	.
COc1ccc(CCNC(=O)c2cc3c(=O)n4ccccc4nc3n(C3CCCCC3)c2=N)cc1OC	.	.	.	.	25.1µM	.
CCc1c(O)nc(SCC(=O)NCc2ccco2)[nH]c1=O	.	.	.	?	.	.
C#CCOc1c(/C=C\c2nc(O)c([N+](=O)[O-])c(=O)[nH]2)cc(Br)cc1OC	35µM	-68	.[11.6 µM]	?	?	.
C#CCn1cc(/C=C2\NC(=O)NC2=O)c2ccccc21	?	.	?	?	35µM	?
Cc1cc(O)c(C=O)c2c1C(=O)Oc1c(COC(=O)/C=C/C(=O)O)c(O)c(C(=O)O)c(C)c1O2	/	/	/	/	/	3.5µM
